{
  "source": "PubChem BioAssay (Tox21)",
  "note": "Results filed as inconclusive are left out. Calls of active or inactive are those of the source. Calls come from the whole dose curve; as a rule, active = well fitted activation curve with a large enough effect in the signal ratio in the repeat runs (not every such curve was filed as active); inconclusive = weak or mixed curves, or effect the other way; inactive = flat fitted curve, though single readings scatter; the % refers to the signal ratio.",
  "data": [
    {"biological_target": "Bile acid receptor (Homo sapiens) (UniProt Q96RI1)", "sequence (Q96RI1 whole entry, looked up)": "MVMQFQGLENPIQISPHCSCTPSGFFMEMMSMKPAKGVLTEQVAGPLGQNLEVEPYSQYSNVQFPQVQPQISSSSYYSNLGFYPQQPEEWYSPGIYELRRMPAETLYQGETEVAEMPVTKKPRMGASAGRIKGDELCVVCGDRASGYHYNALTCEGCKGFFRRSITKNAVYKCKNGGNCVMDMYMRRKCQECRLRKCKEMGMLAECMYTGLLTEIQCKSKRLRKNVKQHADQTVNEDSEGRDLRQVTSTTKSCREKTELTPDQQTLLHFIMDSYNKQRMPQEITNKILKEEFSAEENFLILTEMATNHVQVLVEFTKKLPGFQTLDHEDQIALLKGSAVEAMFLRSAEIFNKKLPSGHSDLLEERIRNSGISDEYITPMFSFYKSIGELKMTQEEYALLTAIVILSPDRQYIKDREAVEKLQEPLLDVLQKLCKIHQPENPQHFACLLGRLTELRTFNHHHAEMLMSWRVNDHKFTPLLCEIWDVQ", "assay": "qHTS assay to identify small molecule agonists of the farnesoid-X-receptor (FXR) signaling pathway (AID 743220)", "conditions": "HEK293T FXR-UAS-bla, beta-lactamase FRET ratio, 16 h; series mostly up to 62.6 µM", "from_the_text": "National Center for Advancing Translational Sciences [NCATS]\nNIH Chemical Genomics Center [NCGC]\nU.S. Environmental Protection Agency [EPA]\nNational Institutes of Environmental Health Sciences [NIEHS]\nNational Toxicology Program [NTP]\nU.S. Food and Drug Administration [FDA]\nThe farnesoid-X-receptor (FXR), a nuclear hormone receptor, is highly expressed in liver, intestine, kidney and adrenal cortex. Natural ligands of FXR are the bile acids (Cholic acid, Chenodeoxy cholic acid etc). FXR is an important regulator of diverse metabolic pathways, including the bile acid homeostasis, lipid and glucose metabolisms. FXR regulates the expression of target genes by binding either as a monomer or as a heterodimer with the retinoid X receptor (RXR). Numerous studies have reported that FXR exerts protective function during cholestasis, diabetes, liver regeneration, and cancer. To identify compounds that activate FXR signaling, GeneBLAzer FXR-UAS-bla HEK 293T cell line (Invitrogen, Carlsbad, CA) containing a beta-lactamase reporter gene under the control of a UAS response element was used to screen the Tox21 10K compound library.\nTox21 Assay Protocol Summary:\nFXR-bla cells were dispensed at 5000 cells/5uL/well in 1536-well black wall/clear bottom plates using a Multidrop Combi (Thermo Fisher Scientific, Waltham, MA) dispenser. After the assay plates were incubated at 37C and 5% CO2 for 5 h, 23 nL of compounds dissolved in DMSO, positive controls or DMSO only was transferred to the assay plate by a Pintool station (Kalypsys, San Diego, CA). The assay plates were incubated at 37C for 16 h. After 1 uL of LiveBLAzerTM B/G FRET substrate was added using a Bioraptr Flying Reagent Dispenser (FRD) workstation (Beckman Coulter, Indianapolis, IN), the plates were incubated at room temperature for 2 h, and fluorescence intensity was measured by an Envision plate reader (PerkinElmer, Shelton, CT).", "values": [
      {"smiles": "COC(=O)c1ccc(OC)cc1", "outcome": "inactive"},
      {"smiles": "CC1CN(c2ccccc2)NC1=O", "note": "(stereo not given)", "outcome": "inactive"},
      {"smiles": "O=c1oc2c(O)c(O)cc3c(=O)oc4c(O)c(O)cc1c4c23", "outcome": "inactive"},
      {"smiles": "CC(C)c1ccccc1", "outcome": "inactive"},
      {"smiles": "CCC1(C)NC(=O)NC1=O", "note": "(stereo not given)", "outcome": "inactive"},
      {"smiles": "CN1CCN(c2c(F)cc3c(=O)c(C(=O)O)cn4c3c2SCC4)CC1", "outcome": "inactive"},
      {"smiles": "CC1(C)C(=O)N(Cl)C(=O)N1Br", "outcome": "inactive"},
      {"smiles": "Oc1ccccc1F", "outcome": "inactive"},
      {"smiles": "CC(=O)N(CC(O)CN(C(C)=O)c1c(I)c(C(=O)NCC(O)CO)c(I)c(C(=O)NCC(O)CO)c1I)c1c(I)c(C(=O)NCC(O)CO)c(I)c(C(=O)NCC(O)CO)c1I", "note": "(stereo not given)", "outcome": "inactive"},
      {"smiles": "Cc1cc2nc(N)sc2cc1C", "outcome": "inactive"},
      {"smiles": "CCCCc1ccc2nc(NC(=O)OC)[nH]c2c1", "outcome": "inactive"},
      {"smiles": "COc1cc2c(cc1N)oc1ccccc12", "outcome": "inactive"},
      {"smiles": "Cn1cnc2c(F)c(Nc3ccc(Br)cc3Cl)c(C(=O)NOCCO)cc21", "outcome": "inactive"},
      {"smiles": "CCN(CC)C(=O)N(CC)CC", "outcome": "inactive"},
      {"smiles": "OC[C@H]1O[C@@H](O[C@H]2[C@H](O)[C@@H](O)[C@H](O)O[C@@H]2CO)[C@H](O)[C@@H](O)[C@H]1O", "outcome": "inactive"},
      {"smiles": "Cc1ccccc1C(=O)Nc1ccc(C(=O)N2CCCC(O)c3cc(Cl)ccc32)c(C)c1", "note": "(stereo not given)", "outcome": "inactive"},
      {"smiles": "CC(C)O", "outcome": "inactive"},
      {"smiles": "CCc1nnc(NS(=O)(=O)c2ccc(N)cc2)s1", "outcome": "inactive"},
      {"smiles": "NCCC(O)(P(=O)(O)O)P(=O)(O)O", "outcome": "inactive"},
      {"smiles": "CC1=C(O)C(=O)OC1C", "note": "(stereo not given)", "outcome": "inactive"},
      {"smiles": "CCOC(=O)CS", "outcome": "inactive"},
      {"smiles": "CC(C)NC[C@@H](O)COc1cccc2ccccc12", "outcome": "inactive"},
      {"smiles": "COC(=O)C(C)O", "note": "(stereo not given)", "outcome": "inactive"},
      {"smiles": "CCC(=O)Nc1ccc(O)cc1", "outcome": "inactive"},
      {"smiles": "CCOc1ccc(NC(N)=O)cc1", "outcome": "inactive"},
      {"smiles": "CN(CCCN1c2ccccc2CCc2ccccc21)CC(=O)c1ccc(Cl)cc1", "outcome": "inactive"},
      {"smiles": "CC(=O)OC1C2(C)CCC(C2)C1(C)C", "note": "(stereo not given)", "outcome": "inactive"},
      {"smiles": "CN1[C@@H]2CC[C@H]1CC(OC(=O)c1c[nH]c3ccccc13)C2", "note": "(stereo not given in full)", "outcome": "inactive"},
      {"smiles": "Cc1nc(N)nc(N)c1-c1ccc(Cl)c(Cl)c1", "outcome": "inactive"},
      {"smiles": "COC(=O)/C=C(/C)N", "outcome": "inactive"},
      {"smiles": "O=[N+]([O-])c1nccn1CO[C@@H](CO)[C@H](O)CO", "outcome": "inactive"},
      {"smiles": "CS(=O)(=O)c1ccc([C@@H](O)[C@@H](CF)NC(=O)C(Cl)Cl)cc1", "outcome": "inactive"},
      {"smiles": "CN1CCN(N)CC1", "outcome": "inactive"},
      {"smiles": "Nc1ccc(Oc2ccc(N)c(N)c2)cc1", "outcome": "inactive"},
      {"smiles": "CCCCCCOc1ccc(N)cc1", "outcome": "inactive"},
      {"smiles": "O=Cc1ccc(O)c(O)c1O", "outcome": "inactive"},
      {"smiles": "O=c1[nH]c(=O)n([C@H]2C[C@H](O)[C@@H](CO)O2)cc1C(F)(F)F", "outcome": "inactive"},
      {"smiles": "CCCCCCCCOC(=O)CCCCCCCCC(=O)OCCCCCCCC", "outcome": "inactive"},
      {"smiles": "CCCc1c2oc(C(=O)O)cc(=O)c2cc2c(=O)cc(C(=O)O)n(CC)c12", "outcome": "inactive"},
      {"smiles": "CC(C)(C)c1ccc(OC(=O)c2ccccc2O)cc1", "outcome": "inactive"}
    ]}
  ]
}
